Measured values as given in the supplement of paper PMC7156485.

Experiments:
Conditions in all cases: concentration: 10 µM; 24 h
HCC1569 [1] = assay: cell number relative to DMSO (% of DMSO); higher = more cells (less growth inhibition / toxicity)
In short: (§1)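 Using 384-well plates with 800 cells per well in RPMI plus 10% FBS, HCC1569 and TDF cells were exposed to compounds at 10 µM, in triplicate, for 24 h at 37 °C. Imaging of six fields per well at ×10 followed H1.0 and DAPI staining. The reported quantity, H1.0 nuclear intensity or cell number, is a median of replicates given as percent of the plate control, and HCC1569 values were smoothed for positional effects.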

TDF [2] = assay: as above
In short: as §1

TDF [3] = assay: H1.0 immunofluorescence intensity relative to DMSO (% of DMSO); higher = stronger H1.0 induction, active = 120 or more
In short: as §1

HCC1569 [4] = assay: H1.0 immunofluorescence intensity relative to DMSO (% of DMSO); higher = stronger H1.0 induction, active = 140 or more
In short: as §1
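Throughout, for H1.0 immunofluorescence intensity relative to DMSO: TDF is a line of transformed human dermal fibroblasts of mesenchymal origin.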
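Throughout, for cell number relative to DMSO: TDF denotes transformed human dermal fibroblasts of mesenchymal origin.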

With Br.Oc1ccc(C2CNCc3sccc32)cc1O (configuration not stated) the cell number (HCC1569 [1]) was 100, the cell number (TDF [2]) was 96.3 and the H1.0 immunofluorescence intensity (TDF [3]) was 94.4 (inactive). For the same compound, the H1.0 immunofluorescence intensity (HCC1569 [4]) was 112 (inactive).

CC(C)CC(NC(=O)C(Cc1c[nH]c2ccccc12)NC(=O)C(Cc1ccc(O)cc1)NC(=O)C(CO)NC(=O)C(Cc1c[nH]c2ccccc12)NC(=O)C(Cc1cnc[nH]1)NC(=O)C1CCC(=O)N1)C(=O)NC(CCCN=C(N)N)C(=O)N1CCCC1C(=O)NCC(N)=O (configuration not stated) [Triptorelin] was tested, and the cell number (HCC1569 [1]) was 107, the cell number (TDF [2]) was 89.6 and the H1.0 immunofluorescence intensity (TDF [3]) was 97.7 (inactive). The H1.0 immunofluorescence intensity (HCC1569 [4]) was 103 (inactive).

For CCC1(O)CC2CN(CCc3c([nH]c4ccccc34)C(C(=O)OC)(c3cc4c(cc3OC)N(C)C3C(O)(C(=O)OC)C(OC(C)=O)C5(CC)C=CCN6CCC43C65)C2)C1 (configuration not stated) [Vinblastine], the cell number (HCC1569 [1]) was 53.6, the cell number (TDF [2]) was 9.51 and the H1.0 immunofluorescence intensity (TDF [3]) was 161 (active). The H1.0 immunofluorescence intensity (HCC1569 [4]) was 164 (active).

With CC(=O)NC(Cc1c[nH]c2ccccc12)C(=O)OCc1cc(C(F)(F)F)cc(C(F)(F)F)c1 (configuration not stated) the cell number (HCC1569 [1]) was 102, the cell number (TDF [2]) was 103 and the H1.0 immunofluorescence intensity (TDF [3]) was 93.2 (inactive). The H1.0 immunofluorescence intensity (HCC1569 [4]) was 90.8 (inactive).

In the case of COC(=O)[C@@H](N)CSCC=C(C)CCC=C(C)CCC=C(C)C [S-Farnesyl-L-cysteine methylester], the cell number (HCC1569 [1]) was 106, the cell number (TDF [2]) was 94.7 and the H1.0 immunofluorescence intensity (TDF [3]) was 95.6 (inactive). The H1.0 immunofluorescence intensity (HCC1569 [4]) was 103 (inactive).

In the case of COc1cc(C(C)=O)cc(-c2cc(C(C)=O)cc(OC)c2O)c1O, the cell number (HCC1569 [1]) was 100, the cell number (TDF [2]) was 110 and the H1.0 immunofluorescence intensity (TDF [3]) was 93.8 (inactive). For the same compound, the H1.0 immunofluorescence intensity (HCC1569 [4]) was 100 (inactive).

COc1ccc(C2Sc3ccccc3N(CCN(C)C)C(=O)C2OC(C)=O)cc1 (configuration not stated) [Diltiazem] was tested, and the cell number (HCC1569 [1]) was 104, the cell number (TDF [2]) was 107 and the H1.0 immunofluorescence intensity (TDF [3]) was 92 (inactive). For the same compound, the H1.0 immunofluorescence intensity (HCC1569 [4]) was 101 (inactive).

For CCCCCC(O)C=CC=CCC=CCCCCC(=O)O (configuration not stated), the cell number (HCC1569 [1]) was 103, the cell number (TDF [2]) was 97.9 and the H1.0 immunofluorescence intensity (TDF [3]) was 97.2 (inactive). The H1.0 immunofluorescence intensity (HCC1569 [4]) was 101 (inactive).

For CCCCCCCCCCCC=CC(C)(C)C=CCCCC(=O)O [7,7-Dimethyl-(5Z,8Z)-eicosadienoic acid], the cell number (HCC1569 [1]) was 102, the cell number (TDF [2]) was 101 and the H1.0 immunofluorescence intensity (TDF [3]) was 91.9 (inactive). The H1.0 immunofluorescence intensity (HCC1569 [4]) was 92.2 (inactive).

CCCCCCCCCC(=O)OCC(CO)OC(=O)CCCCCCCCC (configuration not stated) [1,2-Didecanoyl-glycerol (10:0)] was tested, and the cell number (HCC1569 [1]) was 102, the cell number (TDF [2]) was 98.8 and the H1.0 immunofluorescence intensity (TDF [3]) was 98.3 (inactive). For the same compound, the H1.0 immunofluorescence intensity (HCC1569 [4]) was 101 (inactive).

CCCCCCCCCCCC1=C(O)C(=O)C=C(O)C1=O [Embelin] was tested, and the cell number (HCC1569 [1]) was 98.8, the cell number (TDF [2]) was 97.1 and the H1.0 immunofluorescence intensity (TDF [3]) was 97.6 (inactive). The H1.0 immunofluorescence intensity (HCC1569 [4]) was 87.3 (inactive).

For CC(NCCc1ccc(O)cc1)C(O)c1ccc(O)cc1.Cl (configuration not stated) [Ritodrine hydrochloride], the cell number (HCC1569 [1]) was 107, the cell number (TDF [2]) was 113 and the H1.0 immunofluorescence intensity (TDF [3]) was 101 (inactive). The H1.0 immunofluorescence intensity (HCC1569 [4]) was 91.5 (inactive).

In the case of COc1cc(/C=C/C(=O)NCCn2c(C)cc3ccccc32)cc(OC)c1OC, the cell number (HCC1569 [1]) was 103, the cell number (TDF [2]) was 96.6 and the H1.0 immunofluorescence intensity (TDF [3]) was 103 (inactive). For the same compound, the H1.0 immunofluorescence intensity (HCC1569 [4]) was 106 (inactive).

With CCS(=O)(=O)CCn1c([N+](=O)[O-])cnc1C [Tinidazole] the cell number (HCC1569 [1]) was 107, the cell number (TDF [2]) was 104 and the H1.0 immunofluorescence intensity (TDF [3]) was 102 (inactive). The H1.0 immunofluorescence intensity (HCC1569 [4]) was 105 (inactive).

For CNC1(C)C2CCC(C2)C1(C)C.Cl (configuration not stated) [Mecamylamine hydrochloride], the cell number (HCC1569 [1]) was 106, the cell number (TDF [2]) was 108 and the H1.0 immunofluorescence intensity (TDF [3]) was 94.1 (inactive). For the same compound, the H1.0 immunofluorescence intensity (HCC1569 [4]) was 93.5 (inactive).

Br.CN1CCc2cc(O)c(O)cc2C1Cc1ccc(O)c(O)c1.O.O.O (configuration not stated) was tested, and the cell number (HCC1569 [1]) was 105, the cell number (TDF [2]) was 108 and the H1.0 immunofluorescence intensity (TDF [3]) was 93.9 (inactive). The H1.0 immunofluorescence intensity (HCC1569 [4]) was 89.2 (inactive).

CN(C)CCOC(c1ccccc1)c1ccccc1.Cl [Diphenhydramine hydrochloride] was tested, and the cell number (HCC1569 [1]) was 100, the cell number (TDF [2]) was 105 and the H1.0 immunofluorescence intensity (TDF [3]) was 88.7 (inactive). The H1.0 immunofluorescence intensity (HCC1569 [4]) was 97 (inactive).

For COc1c2ccoc2cc2oc(C)cc(=O)c12 [Visnagin], the cell number (HCC1569 [1]) was 103, the cell number (TDF [2]) was 102 and the H1.0 immunofluorescence intensity (TDF [3]) was 94.7 (inactive). For the same compound, the H1.0 immunofluorescence intensity (HCC1569 [4]) was 82.3 (inactive).

For CC(=O)OCC1=C(C(=O)[O-])N2C(=O)C(NC(=O)Cc3cccs3)C2SC1.[Na+] (configuration not stated) [Cephalothin sodium], the cell number (HCC1569 [1]) was 100, the cell number (TDF [2]) was 113 and the H1.0 immunofluorescence intensity (TDF [3]) was 89.4 (inactive). The H1.0 immunofluorescence intensity (HCC1569 [4]) was 89.2 (inactive).

For Cc1cccc(C=Cc2ccccc2)n1, the cell number (HCC1569 [1]) was 101, the cell number (TDF [2]) was 104 and the H1.0 immunofluorescence intensity (TDF [3]) was 96.7 (inactive). For the same compound, the H1.0 immunofluorescence intensity (HCC1569 [4]) was 100 (inactive).

O=C(Nc1cccc(-c2ccccc2)c1)OC1CCCCC1 [cyclohexyl [1,1'-biphenyl]-3-ylcarbamate] was tested, and the cell number (HCC1569 [1]) was 105, the cell number (TDF [2]) was 94.2 and the H1.0 immunofluorescence intensity (TDF [3]) was 93.4 (inactive). For the same compound, the H1.0 immunofluorescence intensity (HCC1569 [4]) was 88.6 (inactive).

With CCCn1cnc2c1c(=O)n(CCCCC(C)=O)c(=O)n2C [Propentofylline] the cell number (HCC1569 [1]) was 104, the cell number (TDF [2]) was 113 and the H1.0 immunofluorescence intensity (TDF [3]) was 90.3 (inactive). For the same compound, the H1.0 immunofluorescence intensity (HCC1569 [4]) was 100 (inactive).

For CCCCC1=NC2(CCCC2)C(=O)N1Cc1ccc(-c2ccccc2-c2nn[nH]n2)cc1, the cell number (HCC1569 [1]) was 101, the cell number (TDF [2]) was 99.3 and the H1.0 immunofluorescence intensity (TDF [3]) was 101 (inactive). For the same compound, the H1.0 immunofluorescence intensity (HCC1569 [4]) was 88.4 (inactive).
